GDH-TPI counter = GDH-TPI coupled enzyme inhibition counter-screen | GDH-TPI coupled enzyme counterscreen, NADH absorbance | inhibition, % at 4.8 µM | 360,000 tested, 1.2% active; in the data active = inhibition above about 30%;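 also: 0% = DMSO wells and 100% = wells lacking the enzyme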
3CLpro inhibitor = SARS-CoV 3CLpro protease inhibition; P0C6X7; inhibition, % at 6 µM; recombinant SARS-CoV 3CLpro, quenched FRET peptide cleavage; 290,000 tested, 0.14% active; in the data active = inhibition above about 12%
Vc quorum ag = induces V. cholerae light production without autoinducers; V. cholerae BH1578 lux reporter, luminescence, 6 h; activation, % at 18.7 µM; 350,000 tested, 0.16% active; in the data active = activation mostly above about 9.7%, no sharp cut-off
PrPC TRFRET = reduces human prion protein on the cell surface. P04156. cell surface PrPC, TR-FRET read-out. inhibition, % at 13.8 µM. 370,000 tested, 0.43% active. AID 720596; in the data active = inhibition above about 24%; also: 0% = median of the test wells and 100% = reference compound wells
Mtb FBA inh = inhibitors of M. tuberculosis fructose-bisphosphate aldolase; P9WQA3; purified M. tuberculosis FBA, fluorescence read-out; inhibition, % at 1 µM; 360,000 tested, 2.3% active; AID 588726; in the data active = inhibition above about 27%;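 also: 0% = vehicle and 100% = reference inhibitor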
Target sequence (P9WQA3 whole entry, looked up): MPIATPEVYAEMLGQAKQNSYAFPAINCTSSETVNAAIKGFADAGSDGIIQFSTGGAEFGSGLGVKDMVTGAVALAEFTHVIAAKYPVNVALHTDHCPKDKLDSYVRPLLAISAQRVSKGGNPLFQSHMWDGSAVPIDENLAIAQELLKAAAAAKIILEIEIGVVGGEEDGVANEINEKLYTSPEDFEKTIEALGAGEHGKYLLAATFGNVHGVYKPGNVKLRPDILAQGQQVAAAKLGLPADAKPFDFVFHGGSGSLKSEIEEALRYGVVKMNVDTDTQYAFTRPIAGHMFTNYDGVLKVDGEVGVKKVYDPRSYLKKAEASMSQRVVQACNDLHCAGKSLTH
Active calls of the source: *; i = inactive; / = no result shown; + = active, no number. In the library only some 3.9% were active in any assay of this set; here they are far more common.

SMILES	GDH-TPI counter	3CLpro inhibitor	Vc quorum ag	PrPC TRFRET	Mtb FBA inh
N#Cc1nc(COc2ccccc2)oc1N1CCN(Cc2ccccc2)CC1	-1	-1	-6	2	-8
CNC(=O)C1CC(=O)N/C(=N/N=C(\C)c2cccs2)S1 (stereo not drawn)	37*	7	i	-3	-5
Cn1nc(C(=O)OCc2ccc(Br)cc2F)c2ccccc2c1=O	0	-3	i	-4	-3
Cc1ccc(S(=O)(=O)c2c(N)n(-c3ccccc3)c3nc4ccccc4nc23)cc1	14	6	0	-10	129*
COc1ccc(C)cc1CN(C)c1ccc(S(=O)(=O)N2CCN(C)CC2)cn1	3	/	1	-10	-1
CCSc1nnc(NC(=O)c2ccco2)s1	28	-1	i	5	1
CCOc1ccc(-n2c(SCC(=O)c3ccc4ccccc4c3)nnc2-c2cccc(Cl)c2)cc1	/	/	/	13	/
COc1cccc(C2NC(=S)N(Cc3ccc(Br)cc3)C(C)=C2C(C)=O)c1 (stereo not drawn)	/	/	/	10	/
COc1ccccc1N1C(=O)S/C(=C\c2ccc(C)s2)C1=O	34*	0	1	-1	2
Cc1ccc2nc(-c3ccc(NS(=O)(=O)c4ccc(F)c(F)c4)cc3)sc2c1	28	7	0	0	+
Cc1ccn2cc(-c3ccc(NC(=O)c4ccco4)cc3)nc2c1	33*	-3	-1	-10	0
NS(=O)(=O)c1ccc(N2N=C(c3ccccc3)CC2c2ccccc2Cl)cc1 (stereo not drawn)	25	/	-2	-3	188*
O=C(N/N=C/c1cccc2ccccc12)c1ccc(CN2CCOCC2)cc1	41*	-2	i	-5	6
CC(=O)Nc1nc2nc(-c3ccccc3)cc(-c3ccccc3)n2n1	26	1	4	-3	60*
CC1=CC=CC2=NC(=O)CC(C)(C(=O)N(CC(=O)NC(C)C)C3CCCC3)N12 (stereo not drawn)	15	5	-1	/	128*
Cc1cccc(C(=O)OCN2C(=O)c3ccccc3C2=O)c1[N+](=O)[O-]	3	6	i	2	0
CC(C)=CCCC(C)=CCN1C(=O)CN(C)C1=O	-4	/	-1	2	-2
Cc1ccc2c(c1)sc1nc(=O)ccn12	8	-3	0	3	7
Cc1cccn2c(=O)c3cc(C(=O)NCc4ccccc4)c(=N)n(CCCN4CCOCC4)c3nc12	6	/	i	-19	125*
CN(C)c1ncc(S(=O)(=O)c2ccccc2)c(N)n1	8	4	0	-6	1
Cc1cccc2nc(-c3cccc(NC(=O)Cc4ccccc4)c3)cn12	11	-3	-1	11	25
O=C(Cn1cc(COc2cccc([N+](=O)[O-])c2)nn1)c1ccc(O)cc1	18	/	0	-4	6
CN1CC=C2C(C#N)=C(N)C(C#N)(C#N)C(c3ccncc3)C2C1 (stereo not drawn)	7	1	i	/	20
Cc1cc(C)nc(NC(=O)/C=C/c2cccs2)c1	47*	2	-2	0	-4
COc1ccc(N(C(=O)CCl)C(C(=O)NC2CCCCC2)c2cccnc2)cc1 (stereo not drawn)	-8	21*	0	-1	1
SMILES	GDH-TPI counter	3CLpro inhibitor	Vc quorum ag	PrPC TRFRET	Mtb FBA inh
CCc1ccc(OCC(=O)Nc2nnc(C3CCCC3)s2)cc1	-2	3	0	9	4
c1cncc(C2SCCCS2)c1	-5	/	i	2	0
COc1ccc(/C=C(\NC(=O)/C=C/c2ccco2)C(=O)NCCc2nc3ccccc3[nH]2)cc1	37*	0	0	-17	0
C[C@H]1CN(C(=O)OC(C)(C)C)CCN1c1ccc(Br)c(C#N)c1	/	/	/	9	/
CCCc1cc(=O)oc2cc(OCC(=O)NC(Cc3ccc(Cl)cc3)C(=O)O)ccc12 (stereo not drawn)	2	-1	-1	-3	18
CC1CC(=O)C2=C(C1)Nc1nc3ccccc3n1C2c1cccnc1 (stereo not drawn)	14	2	i	1	165*
COc1ccc(-c2nc(C#N)c(NC(C)C)o2)cc1	6	-5	0	10	190*
CCCCc1nc(C(N)=O)c2[nH]c(=O)n(-c3ccc(OC)cc3OC)c2n1	9	6	i	/	3
O=C(CNC(=O)c1cccc(Cl)c1)NCCCSc1ccccc1	4	/	-1	-2	3
Cc1cccc(/C=C\c2nc3ccccc3c(=O)[nH]2)c1	31*	-1	i	-2	-3
Cc1cc(=O)oc2c3c(cc(OCC(=O)NC(C)C)c12)OC(C)(C)CC3	15	-3	i	0	+
C=CCOc1ccccc1C1C2=C(CC(C)(C)CC2=O)Nc2c1c(=O)n(C)c(=O)n2C (stereo not drawn)	12	-3	i	3	22
Cc1cccc(NC(=O)CN(C)C(=O)Cc2ccc(-c3ccccc3)cc2)c1C	3	/	1	14	-1
O=C(c1ccc(N2CCN(C(=O)c3cccc(F)c3)CC2)cc1)c1cccc(F)c1	31*	0	-1	0	-1
Cc1cccn2c(=O)c3cc(C(=O)NCc4ccco4)c(=N)n(C4CCCCC4)c3nc12	1	-5	i	/	85*
CC(C)OCCCNC(=O)c1c(N)n(Cc2cccs2)c2nc3ccccc3nc12	13	2	i	-2	34*
CCC(C)N=C1Sc2nc3ccc(C)cc3cc2CN1CCOC (stereo not drawn)	1	3	0	-4	0
CC(C)CNC(=O)c1c(N)n(Cc2ccco2)c2nc3ccccc3nc12	12	2	i	-2	55*
CC(=O)Nc1nc(CC(C)C)cc(-c2ccccc2)c1C#N	2	3	i	-2	3
CCC1CCCCN1CCNC(=O)CCS(=O)(=O)c1ccc(Br)cc1 (stereo not drawn)	1	-4	i	1	0
CS(=O)(=O)c1ccc2nc(NC(=O)c3ccccc3Cl)sc2c1	19	3	i	6	-1
CC(=O)Oc1c(-c2ccco2)oc2ccccc2c1=O	44*	0	0	0	22
CCC(=O)Nc1ccccc1C(=O)OCC(=O)Nc1ccc(S(N)(=O)=O)cc1	-5	0	-1	0	1
Cc1ccc(-c2csc(N3C(=N)SCC3=O)n2)cc1	/	-1	/	1	/
N=c1c(C(=O)NCc2ccc3c(c2)OCO3)cc2c(=O)n3ccccc3nc2n1CC1CCCO1 (stereo not drawn)	4	-4	-1	-32	16
CN1CCN(c2ccc(CNC(=O)C3Cc4c(-c5ccc6c(c5)OCO6)ccnc4O3)cc2)CC1 (stereo not drawn)	-6	/	0	0	23
COc1cc(/C=C/C(=O)c2c(O)ccc3c(C)cc(=O)oc23)ccc1O	50*	-13	6	-15	2
Cc1nc2ccccn2c1C(=O)N/N=C/c1ccc2c(c1)OCO2	42*	-3	-1	3	-1

Assay outcomes from PubChem.
